Dicer processing = blocks human Dicer maturation of pre-miR-21; cat-ELCCA pre-miR-21 Dicer processing, chemiluminescence; active compounds read high; z-score at 25 µM; actives 6% (n = 47,000); Q9UPY3; in the data active = z-score above about 3, passing the limit was not always enough;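 also: higher signal means more uncleaved substrate so more Dicer inhibition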
Target sequence (Q9UPY3 whole entry, looked up): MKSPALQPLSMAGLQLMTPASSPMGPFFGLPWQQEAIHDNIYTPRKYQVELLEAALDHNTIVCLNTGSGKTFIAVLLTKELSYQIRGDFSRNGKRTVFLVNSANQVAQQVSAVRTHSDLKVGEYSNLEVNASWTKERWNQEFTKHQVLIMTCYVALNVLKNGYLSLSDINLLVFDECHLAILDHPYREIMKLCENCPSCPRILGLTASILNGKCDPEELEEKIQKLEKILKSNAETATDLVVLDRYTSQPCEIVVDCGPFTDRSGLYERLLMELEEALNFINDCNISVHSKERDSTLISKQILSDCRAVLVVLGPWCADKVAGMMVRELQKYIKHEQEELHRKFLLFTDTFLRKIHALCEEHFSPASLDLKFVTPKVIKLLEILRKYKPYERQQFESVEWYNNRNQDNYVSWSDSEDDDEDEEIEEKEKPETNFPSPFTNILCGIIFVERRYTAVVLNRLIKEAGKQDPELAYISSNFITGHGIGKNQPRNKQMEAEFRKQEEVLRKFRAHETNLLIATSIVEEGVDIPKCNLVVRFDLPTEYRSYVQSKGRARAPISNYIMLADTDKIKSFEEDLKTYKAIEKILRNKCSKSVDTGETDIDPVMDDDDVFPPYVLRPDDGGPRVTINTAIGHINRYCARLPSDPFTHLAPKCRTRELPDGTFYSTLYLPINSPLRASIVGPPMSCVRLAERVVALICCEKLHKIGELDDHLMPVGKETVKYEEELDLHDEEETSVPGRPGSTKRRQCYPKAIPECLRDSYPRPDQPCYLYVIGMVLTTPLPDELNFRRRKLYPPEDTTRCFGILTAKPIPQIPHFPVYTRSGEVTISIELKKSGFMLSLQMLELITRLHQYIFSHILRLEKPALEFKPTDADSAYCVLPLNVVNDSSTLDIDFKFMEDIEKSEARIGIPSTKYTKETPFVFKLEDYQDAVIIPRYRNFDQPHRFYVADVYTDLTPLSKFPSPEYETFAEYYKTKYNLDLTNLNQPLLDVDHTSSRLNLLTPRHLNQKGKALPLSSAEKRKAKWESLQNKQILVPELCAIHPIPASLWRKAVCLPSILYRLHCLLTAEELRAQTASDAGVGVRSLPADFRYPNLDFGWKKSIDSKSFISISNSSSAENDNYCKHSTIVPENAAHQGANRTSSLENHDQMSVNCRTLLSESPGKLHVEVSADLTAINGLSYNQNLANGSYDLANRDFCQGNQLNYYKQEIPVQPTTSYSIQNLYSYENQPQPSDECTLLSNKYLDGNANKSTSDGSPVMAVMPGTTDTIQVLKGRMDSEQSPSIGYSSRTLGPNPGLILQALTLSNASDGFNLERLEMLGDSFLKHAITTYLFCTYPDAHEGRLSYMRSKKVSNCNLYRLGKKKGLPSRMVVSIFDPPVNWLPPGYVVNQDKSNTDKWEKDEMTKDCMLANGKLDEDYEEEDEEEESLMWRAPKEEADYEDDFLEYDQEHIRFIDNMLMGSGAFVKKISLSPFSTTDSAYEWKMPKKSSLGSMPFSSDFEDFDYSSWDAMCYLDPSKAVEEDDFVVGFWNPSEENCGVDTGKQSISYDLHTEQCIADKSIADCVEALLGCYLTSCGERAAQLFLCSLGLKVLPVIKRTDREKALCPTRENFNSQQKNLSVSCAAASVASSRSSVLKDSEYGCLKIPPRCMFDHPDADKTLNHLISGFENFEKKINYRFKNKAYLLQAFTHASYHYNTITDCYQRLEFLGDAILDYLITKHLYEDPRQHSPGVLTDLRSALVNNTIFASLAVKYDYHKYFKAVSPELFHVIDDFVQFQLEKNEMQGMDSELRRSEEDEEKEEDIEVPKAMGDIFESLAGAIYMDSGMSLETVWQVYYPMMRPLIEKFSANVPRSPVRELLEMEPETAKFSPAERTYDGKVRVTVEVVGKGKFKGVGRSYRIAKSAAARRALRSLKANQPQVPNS
Hits are given with their value; – = inactive. The full list was thinned out, with hits kept by preference.

SMILES | Dicer processing
COc1cc(OC)cc(-c2nc3ccc(Br)cc3c(=O)o2)c1 | –
S=C1NCN(CCc2ccccn2)CN1 | –
CC(=O)N1CCC(=O)N(Cc2ccccc2)c2ccccc21 | –
N=C1C(c2nc3ccccc3s2)=C(O)CN1Cc1ccccc1 | –
COc1ccc(-c2cn3ccccc3n2)cc1Br | –
Cc1c2c(=O)n(-c3ccccc3)[nH]c2cc(=O)n1Cc1ccc2c(c1)OCO2 | –
COC(=O)c1ccsc1NC(=O)c1ccc(C(F)(F)F)cc1 | –
Cc1ccc2[nH]c(=O)c(-c3noc(-c4ccccc4F)n3)cc2c1 | –
Nc1cccc(-c2nc3ccccc3o2)c1 | –
O=C(Nc1cccnc1Oc1ncnc2cc(Cl)ccc12)c1cccs1 | –
Cc1ccc2oc(-c3ccccc3)cc(=O)c2c1 | 4.71
COc1ccc(S(=O)(=O)Nc2sccc2C#N)cc1 | –
CCOC(=O)c1c(C)csc1NC(=O)CSc1ccc(Cl)cc1 | –
COc1cccc(/C=N/NC(=O)CN2C(=O)CSc3ccccc32)c1 | 3.2
COc1cc(C2c3c(oc4ccccc4c3=O)C(=O)N2c2nnc(C)s2)ccc1OCCC(C)C (stereo not given) | –
CCOC(=O)C1=C(C)NC2=C(C(=O)CC(C)(C)C2)C1c1ccc(OC(C)=O)cc1 (stereo not given) | 6.84
CN(C)c1ccc(C2Nc3ccc(C(=O)c4ccccc4)cc3NC3=C2C(=O)CCC3)cc1 (stereo not given) | 5
CCC(=O)Oc1c(C)cc(O)c2ccccc12 | –
O=C(CN1CCCCC1)N1c2ccccc2Sc2ccccc21 | –
COC(=O)c1ccccc1Sc1nc2ccc(Cl)cc2s1 | –
CC1CCc2c(sc3ncnc(SCC(=O)c4ccc(Br)cc4)c23)C1 (stereo not given) | –
Cc1nn(S(=O)(=O)c2ccc(Cl)cc2)c(C)c1Sc1nccn1C | –
Cn1c(=O)c2c(nc(Cl)n2Cc2ccc(F)cc2)n(C)c1=O | 3.1
c1ccc(CSc2nn3cnnc3s2)cc1 | –
CC(C)S(=O)(=O)/C(C#N)=C/Nc1cccnc1 | –
SMILES | Dicer processing
CCOCCOC(=O)C(C)Oc1ccc2c(=O)c(Oc3cc(C)c(Cl)c(C)c3)coc2c1 (stereo not given) | –
CC(C)C[C@H](NC(=O)c1ccc(Cl)cc1Cl)C(=O)O | –
CCOC(=O)C1=C(C)Nc2ncnn2C1c1ccc(OC)c(OC)c1 (stereo not given) | –
CCC(C)NC(=O)c1cnn2c1NC(c1ccc(Br)cc1)CC2C(F)(F)F (stereo not given) | –
CC1CCC(C)(C)CN(c2ccc(C(F)(F)F)cc2[N+](=O)[O-])C1 (stereo not given) | –
O=C1/C(=C/c2ccc(F)cc2)CN(Cc2ccccc2)C/C1=C\c1ccc(F)cc1 | 4.18
Cc1nc(Nc2ccccc2)nc(=O)n1-c1ccccc1 | –
CSc1c(-c2ccccc2)c(N)nn1S(=O)(=O)c1ccccc1 | –
O=C(Nc1nnc(C2CCCO2)s1)c1c(-c2ccccc2)c(-c2ccccc2)n[nH]c1=O (stereo not given) | –
COc1cc(/C=N/NC(=O)c2cc(-c3ccccc3)sc2N)cc(OC)c1OC | –
CN1CCc2c(sc3nc(SCC(=O)c4ccccc4)nc(SCC(=O)c4ccccc4)c23)C1 | –
CCOc1ccccc1C1C(C(=O)OCC2CCCO2)=C(C)NC2=C1C(=O)CCC2 (stereo not given) | –
COc1ccc(O)c(C2=NN3C(C2)c2cc(Cl)ccc2OC3c2ccsc2)c1 (stereo not given) | –
COc1ccc(-n2c(C)c([N+](=O)[O-])c3ccc(O)c(CN4CCCCC4)c32)cc1 | 3.5
O=C(O)CCSc1n[nH]c2nc3ccccc3n12 | –
O=C(Nc1ccc(F)cc1F)c1cccs1 | 6.4
O=C(CCSc1cccs1)Nc1ccc(Cl)cc1 | –
CCn1c(C)[n+](CC(O)COc2ccccc2C)c2ccccc21 (stereo not given) | –
COc1ccc(-c2c(C)nc3ccc(Cl)cc3c2-c2ccccc2)cc1OC | –
O=C1CN(c2ccc(OC(F)(F)F)cc2)C(=O)CN1CC1CC1 | –
Cc1ccc(S(=O)(=O)Nc2sc3c(c2C(=O)O)CCCC3)cc1 | –
Cc1ccc(C)c(-c2csc(Nc3ccc(S(N)(=O)=O)cc3)n2)c1 | 5.1
O=C1NC(c2ccc(OCc3ccccc3)cc2)Nc2sc3c(c21)CCCC3 (stereo not given) | 3.6
COc1cc(NC(=O)CC2Sc3ccccc3NC2=O)c(OC)cc1Cl (stereo not given) | –
COc1cccc(Nc2nc(N)nc(CN3CCc4ccccc4C3)n2)c1 | –
SMILES | Dicer processing
C=CCSc1n[nH]c(=O)n1-c1ccc2c(c1)OCCO2 | –
O=C1CC(c2cccc(Cl)c2)Cc2nc(N3CCc4ccccc4C3)ncc21 (stereo not given) | –
Cc1cc(NC(=O)c2ccc3c(c2)OCCO3)no1 | 4.19
Cc1ccc2nc(SCc3nc(-c4cccs4)no3)[nH]c2c1 | –
Clc1ccc(C2=NN3COc4ccccc4C3C2)cc1 (stereo not given) | –
COc1ccc(C(c2c[nH]c3ccccc23)c2c[nH]c3ccccc23)cc1OC | –
Cc1cc(C)c2c(N)c(C(=O)c3ccccc3)sc2n1 | –
Cc1nc2c(cnn2-c2ccccc2)c(=O)o1 | –
OC1(c2ccc(Cl)cc2)CCN(Cc2cn[nH]c2-c2ccccc2)CC1 | –
CCCCC1(COC(=O)Nc2cccc(Cl)c2)C(=O)N(c2ccccc2)N(c2ccccc2)C1=O | –
O=C(CSc1nc2c(c(C(F)(F)F)n1)CCc1ccccc1-2)NCC1CCCO1 (stereo not given) | –
CCc1nc2ccccc2n2cc3c(=O)n(C)c(=O)n(C)c3c12 | –
CN1C(=O)C2(/C(=C(/O)c3ccc(Cl)cc3)C(=O)C(=O)N2CCN2CCOCC2)c2ccccc21 (stereo not given) | –
CCc1ccc(NCN2C(=O)c3ccccc3C2=O)cc1 | –
COc1ccc(C(C[N+](=O)[O-])c2c(N)n(C)c(=O)n(C)c2=O)cc1 (stereo not given) | –
Cc1ccc(OC2CCS(=O)(=O)C2)cc1 (stereo not given) | –
O=C(Nc1nc(C(F)(F)F)c(-c2ccccc2)s1)c1cccs1 | –
O=c1ccc(-c2ccc(F)cc2)nn1-c1ccc([N+](=O)[O-])cc1 | –
CSCCC1Oc2ccccc2C2CC(c3ccccc3O)=NN12 (stereo not given) | –
CCN(CC)CCSCC(=O)Nc1c(-c2ccccc2)oc2ccccc2c1=O | –
N#Cc1c(=N)nc2oc3ccccc3c3cc(-c4ccccc4)[nH]c1c23 | –
COc1ccc2oc(C)c(C(O)c3cc4ccccc4o3)c2c1 (stereo not given) | –
COc1ccc(-c2nc(-c3cc4ccc(C)cc4[nH]c3=O)no2)cc1OC | –
CC1C/C(=N\Nc2cc(Cl)cc(Cl)c2)c2cc(Cl)ccc2S1 (stereo not given) | –
COC(=O)C1=C(C)Nc2[nH]c(=O)[nH]c(=O)c2C1c1ccc(OCc2ccccc2)cc1 (stereo not given) | –
SMILES | Dicer processing
O=C(NCCO)c1cc2ccccc2c(=O)s1 | 3.8
COC(=O)c1ccsc1NC(=O)CN1CCN(S(=O)(=O)c2ccc(Cl)cc2)CC1 | 3
CCC(C)C(C(=O)O)N1C(=O)NC2NC(=O)NC21 (stereo not given) | –
Cc1cc(C)c2c(c1)NC(=O)C2(O)CC(=O)c1cccs1 (stereo not given) | 3.44
Cc1cc(C)cc(Oc2c(C(F)(F)F)oc3c(CN4CCOCC4)c(O)ccc3c2=O)c1 | –
CCOC(=O)NNC(=O)NCCCc1ccc2ccc3cccc4ccc1c2c34 | –
C=C(C)c1cccc(C(C)(C)NC(=O)NCCc2ccc(S(N)(=O)=O)cc2)c1 | 3.89
CC1CN=C(SCc2ccc(Cl)cc2)N1 (stereo not given) | –
C/C(COc1ccc(-c2csnn2)cc1)=N\NC(N)=S | –

Source: PubChem BioAssay
